# Assay outcomes: PubChem, Buhrlage Lab, Dana-Farber Cancer Institute and Novartis Institutes for BioMedical Research (Cambridge, Mass)
# The list is not random: actives were taken first. Their share in the collection is about 13%.
# OTUD3 inh: blocks human OTUD3 ubiquitin-rhodamine cleavage; purified OTUD3, Ub-rhodamine fluorescence, 2 h; inhibition, % at 25 µM; 0.7% of 47,000 active
# Target sequence (Q5T2D3 whole entry, looked up): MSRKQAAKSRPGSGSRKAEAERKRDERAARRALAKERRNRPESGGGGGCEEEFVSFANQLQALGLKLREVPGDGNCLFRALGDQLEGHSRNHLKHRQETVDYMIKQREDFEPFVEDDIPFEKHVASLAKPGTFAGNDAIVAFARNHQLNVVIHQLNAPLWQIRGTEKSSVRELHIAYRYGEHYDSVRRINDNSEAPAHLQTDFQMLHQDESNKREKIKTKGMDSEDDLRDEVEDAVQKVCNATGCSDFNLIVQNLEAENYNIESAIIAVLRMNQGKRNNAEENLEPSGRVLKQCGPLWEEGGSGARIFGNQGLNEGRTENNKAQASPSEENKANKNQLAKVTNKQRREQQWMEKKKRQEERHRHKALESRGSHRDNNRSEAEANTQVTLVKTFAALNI
# USP10 inh: blocks human USP10 ubiquitin-rhodamine cleavage; purified USP10, Ub-rhodamine fluorescence, 60 min; inhibition, % at 20 µM; 1.1% of 47,000 active
# USP30 block: blocks human USP30 ubiquitin-rhodamine cleavage; Q70CQ3; purified USP30, Ub-rhodamine cleavage fluorescence; inhibition, % at 25 µM; 5.3% of 47,000 active; AID 1645860
# USP8 block: inhibitors of human USP8 deubiquitinase. P40818. inhibition, % at 20 µM. purified USP8, Ub-rhodamine cleavage fluorescence, 30 min. 4.2% of 47,000 active. AID 1645853
# USP28 block: human USP28 deubiquitinase inhibition; Q96RU2; purified USP28, Ub-rhodamine cleavage fluorescence, 30 min; inhibition, % at 25 µM; 3% of 47,000 active
# USP17 inh: inhibitors of human USP17 deubiquitinase | A8MUK1 | 6.5% of 47,000 active | inhibition, % at 50 µM | purified USP17, Ub-rhodamine cleavage fluorescence, 3 h | AID 1645855
# Starred values were filed as active, the others as inactive; . = not tested or not shown. Cut-off read from the data, not from the text of the source: active = inhibition above about 30%; inactive = the rest.
SMILES,OTUD3 inh,USP10 inh,USP30 block,USP8 block,USP28 block,USP17 inh
NC(N)=NCCC(=O)N1CCn2nc(-c3ccc4ccccc4c3)cc2C1,9,1,40*,-173,45*,-28
CCc1ccccc1NC(=O)N1CCC2(CC1)Nc1ccccc1-n1cccc12,10,4,3,17,11,45*
CCC(=O)Nc1nc2cc(NC(=O)Nc3ccccc3Cl)ccc2s1,-1,24,14,33*,3,0
COc1cccc(NC(=O)Cn2c3ccccc3n3c(=O)cc(-c4ccccc4)nc23)c1,10,49*,0,88*,6,.
Cc1cccn2c(=O)c3cc(C#N)c(=O)n(-c4ccccc4[N+](=O)[O-])c3nc12,-19,-9,-71,12,-22,39*
CC(=O)N1CCN(c2cc(-c3noc([C@@H]4CCCN4CC(C)(C)C)n3)ccn2)CC1,-2,-8,-50,16,-2,-20
Cc1sc(NC(=O)CN2CCc3ccccc3C2)nc1-c1ccc2c(c1)CCN2C(=O)C1CCCCC1,-26,-7,-76,76*,-2,54*
CCn1c(=O)[nH]c2c(C(=O)N3CCc4ccccc4C3)snc2c1=O,10,0,17,14,15,3
O=C(Nc1cccc(S(=O)(=O)N2CCOCC2)c1)C1Cc2ccccc2CN1C(=O)c1ccco1 (centres undefined),-8,-6,-169,40*,-18,.
Cc1ccnc(SCc2cc(=O)n3[nH]c(C)c(-c4ccccc4)c3n2)n1,-3,2,10,-108,-4,-15
CN(C)C(=O)c1ccc(-c2ccc(N3CCCCC3)nc2)cc1,0,3,14,3,11,6
Cc1ccccc1C1c2[nH]c3ccccc3c2C[C@H]2C(=O)N(CCN3CCOCC3)CC(=O)N12 (some centres undefined),-31,-4,-112,-13,-33,-37
Cc1c(C)n2c3c(=O)[nH]c(=O)n(C)c3nc2n1CCOCCO,6,-2,10,-22,0,4
COc1ccc2c(C)c(CC(=O)N[C@@H](Cc3c[nH]c4ccc(O)cc34)C(=O)O)c(=O)oc2c1C,7,7,-31,45*,9,16
O=C(c1ccc2c(c1)N(Cc1ccccc1F)C(=O)c1ccccc1S2)N1CCCC1,-6,1,15,8,13,11
CSc1nnc(-c2ccc(C(C)(C)C)cc2)n1Cc1ccccc1,4,7,33*,0,6,14
O=C1CC(c2ccc3c(c2)OCO3)Nc2ccc3ccccc3c21 (centres undefined),0,8,21,-5,21,16
COc1cc2c(C#N)c(OC)nc3c2c(n1)NC(C)(c1ccc(Br)cc1)N3 (centres undefined),-29,-7,-16,85*,9,0
CC(C)N(Cc1cc(=O)[nH]c2ccccc12)C(=O)c1ccc(C(C)(C)C)cc1,-3,5,16,5,34*,6
O=C(O)CCSc1nnc(-c2ccc(O)cc2)n1Cc1ccccc1,-4,3,-4,-65,-7,-3
COc1ccc(CNC(=O)c2noc(C)c2CN2CCOCC2)c(OC)c1,0,-1,0,5,-2,-1
Cc1ccc2[nH]cc(S(=O)(=O)c3cc(Cl)cc(Cl)c3)c(=O)c2c1,7,8,-33,13,-3,48*
Cc1oc2cc3oc(=O)c(CC(=O)N4CCC5(O)CCCCC5C4)c(C)c3cc2c1C (centres undefined),9,-2,23,0,7,5
O=C(Nc1nc2c(s1)CN(C(=O)/C=C/c1ccccc1Cl)CC2)c1cnccn1,3,-8,-87,-217,-3,-14
CC(C)(C)C(=O)Cn1c(=O)n(Cc2ccco2)c(=O)c2ccc(C(=O)NC3CCCC3)cc21,-2,15,12,2,-7,0
O=C(Nc1ccc2c(c1)OCO2)c1cc(-c2ccc(Cl)cc2)nc2ccccc12,9,1,-19,-57,1,-1
O=C1CCCN1Cc1ncn2c1CN(C(=O)N1CCCC1)CCC2,1,1,3,-64,-1,-8
O=C1Oc2nc3ccccc3cc2CN1Cc1ccco1,11,8,17,3,16,52*
CCc1nn2c(S(=O)(=O)N3CCN(c4ccccc4)CC3)c(C)nc2s1,6,1,39*,-46,8,6
Cc1cccc(OCC(=O)Nc2ccc3nc(C)sc3c2)c1,-37,-7,-342,-15,-27,-37
